HCMV inh – qHTS Assay for inhibitors of the human cytomegalovirus (HCMV); activity change, negative = inhibition, % at 57.5 µM; HFF cells, HCMV-luciferase reporter, 72 h; active compounds read low; actives 4.5% (n = 410,000); in the data active = activity change below about -60%; inconclusive = no clear call, values can overlap the other calls; inactive = above about -39%; also: % is scaled to controls: 0 for no effect and ±100 for the full control effect
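After 16 h attachment at 37C, HFF cells received test compound and HCMV-luciferase (1 PFU/cell); reporter luminescence read 72 h later, data normalized against buffer-only and known inhibitor Salinomycin.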
Pf growth 96h – Primary qHTS for delayed death inhibitors of the malarial parasite plastid, 96 hour incubation; Potency, µM (series often up to 28.7 µM), for inactives: top-dose activity change, negative = inhibition, most hits filed as inhibitors; actives 6.9% (n = 320,000); AID 504834, 2011; P. falciparum luciferase reporter growth, 96 h; also: potency is read from the fitted curve at half-maximal effect; % is scaled to controls: 0 for no effect and ±100 for the full control effect
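Plates of compound plus infected erythrocytes (2% hematocrit, 0.05% parasitemia final) incubate 96 hours, 37 C, 5% CO2. Detection reagent added; reduced luminescence from the parasites' luciferase reporter flags inhibition.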
CHX counter – Cycloheximide Counterscreen for Small Molecule Inhibitors of Shiga Toxin; max response, %; AID 2314, 2010; cell reporter, cycloheximide protein synthesis inhibition counterscreen; actives 12% (n = 300,000); in the data active = max response mostly above about 13%, no sharp cut-off; inactive = mostly below about 14%; also: read at 38.3 µM for the half of the compounds with a filed dose; 0% is about no effect
Shiga toxin inh – A qHTS for Small Molecule Inhibitors of Shiga Toxin | Vero cells, Shiga toxin protein synthesis inhibition reporter | inhibition, % at 38.7 µM | actives 9.2% (n = 290,000) | AID 2315, 2010; in the data active = inhibition mostly above about 28%, no sharp cut-off; inactive = mostly below about 43%; also: 0% is about no effect
Pf growth 48h – Primary qHTS for delayed death inhibitors of the malarial parasite plastid, 48 hour incubation; P. falciparum luciferase growth in erythrocytes, 48 h; Potency, µM (highest dose often 28.7 µM), for inactives: top-dose activity change, negative = inhibition, most hits filed as inhibitors; actives 5.9% (n = 310,000); also: potency is read from the fitted curve at half-maximal effect; % is scaled to controls: 0 for no effect and ±100 for the full control effect
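Luciferase-expressing parasites in RBCs, 2% Hct / 0.1% parasitemia final; RPMI 1640 + 0.5% Albumax; 37 C, 5% CO2, one generation; luminescence read-out, lower signal = inhibition.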
HCV inhibitor – qHTS Assay for Inhibitors of Hepatitis C Virus (HCV) | AID 651820, 2012 | Huh7.5.1 HCVcc-Cre infection, luciferase reporter, 44 h | Potency, µM (doses to about 41.8 µM), for inactives: at the top dose activity change, negative = inhibition, most hits filed as inhibitors | actives 3.4% (n = 340,000); also: potency is read from the fitted curve at half-maximal effect; % is scaled to controls: 0 for no effect and ±100 for the full control effect
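Seed cells (1,000/well) for 4 h; treat with compound and infect with HCVcc-Cre, moi about 0.5. Incubate 44 h, then detect luciferase activity.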
An asterisk follows results filed as active; i = inactive; u = inconclusive; x = no result shown; [ ] = remark or other dose. Only some compounds are listed: those with a hit (about 21% of all), similar ones and a draw of the others. Unless noted, calls follow the shape of the dose curve; as a rule, active = well fitted inhibition curve with a large enough effect; inconclusive = small, poorly fitted or top-dose-only effect, or another doubt; inactive = no such curve, though single readings can be large or run the other way.

SMILES	HCMV inh	Pf growth 96h	CHX counter	Shiga toxin inh	Pf growth 48h	HCV inhibitor
CC(=O)c1ccc2c(c1)N(C)c1ccccc1S2	23	10%	15*	15*	23%	u
CCC(=O)Nc1ccc(S(=O)(=O)Nc2ncccn2)cc1	14	9.3µM*	-4	-6	x	21%
O=Cc1ccc(-c2cccc([N+](=O)[O-])c2)o1	17	42%	3	10	61%	23%
O=C1CC(c2ccc(O)cc2)Oc2cc(O)cc(O)c21 (centres undefined)	28	26%	14*	36	34%	-5%
COc1cccc(CNCCO)c1OCc1ccc(Cl)cc1	-23	u	-3	-13	-23%	7%
O=C(CCOc1ccccc1)Nc1ccc([N+](=O)[O-])cc1	-20	0%	23	37*	-15%	-9%
CCc1nc2ccc(C(=O)Nc3cccc(C(C)=O)c3)cc2nc1CC	-16	u	11	20	-14%	u
COc1ccc(NC(=O)COc2ccc(N(C)S(=O)(=O)c3ccc(Cl)cc3)cc2)cc1OC	-88*	u	x	x	u	0.63µM*
Cc1cc(C(=O)N/N=C2\CCCC(C)C2)n[nH]1 (centres undefined)	-12	x	55*	47	17%	8%
CCOC(=O)N1CCC2(CC1)NC(=O)c1ccccc1N2	-15	x	x	x	x	x
COc1ccc(S(=O)(=O)N2CCCCCC2)cc1NC(=O)CN(C)Cc1ccc2c(c1)OCO2	u	u	x	x	12µM*	11µM*
COc1cccc(C(NC(C)=O)c2nc(-c3cccc(C(C)C)c3)cs2)c1 (centres undefined)	-12	x	x	x	x	x
O=C(NCc1ccccn1)Nc1cccc(Cl)c1Cl	48	0%	59*	35	20%	-23%
CC(C)c1ccc(-c2cc(C(=O)N3CCOCC3)c3cc(Br)ccc3n2)cc1	19	-5%	5	9	u	u
COc1ccc(N=Cc2c(O)[nH]c3ccccc23)cc1	129	12%	37*	40*	259%	u
Cc1ccc(C(=O)NC2CCCC2)cc1S(=O)(=O)N1CCCCC1	5	28%	-2	-9	-30%	u
COc1cc(NC(=O)C(NS(=O)(=O)c2ccc3c(c2)CCCC(=O)N3)C(C)C)cc(OC)c1 (centres undefined)	-3	x	x	x	x	x
Cc1nc(N)sc1-c1csc(Nc2cccc(O)c2)n1	70	0%	14*	30	95%	u
O=C(CSc1nnc(COc2ccc(Cl)cc2)o1)Nc1ccc(N2CCOCC2)cc1	-13	18%	x	x	40%	18%
O=C(CCCc1ccccc1)Nc1cccc([N+](=O)[O-])c1	26	57%	44*	x	75%	10%
Cc1ccc(-c2ccc(CCC(=O)O)n2NC(=O)c2cccs2)cc1	0	x	34*	2	2%	16%
Cc1ccccc1N(C(=O)c1csnn1)C(C(=O)NC1CCCC1)c1ccncc1 (centres undefined)	1	8%	-9	2	4%	16%
Cc1sc(NC(=S)NC(=O)c2ccco2)c(C(N)=O)c1C	-11	u	26*	93*	0%	14%
O=C(CCc1ccc(S(=O)(=O)N2CCOCC2)cc1)N/N=C/c1cccc(O)c1	23	15µM*	8	17	u	28%
COc1ccc(CNc2oc(/C=C/c3cc(OC)c(OC)c(OC)c3)nc2C#N)cc1	187	x	x	x	x	x
SMILES	HCMV inh	Pf growth 96h	CHX counter	Shiga toxin inh	Pf growth 48h	HCV inhibitor
Cc1cccc(C)c1NC(=O)C1(C)CN(S(C)(=O)=O)CC(=O)N1Cc1cccs1 (centres undefined)	-28	x	x	x	x	x
COc1ccc(CCCC(=O)N/N=C/c2cccc(OC)c2O)cc1C	-99*	-19%	28*	52*	35%	u
O=C(N/N=C/c1cccc([N+](=O)[O-])c1)C1CC1c1ccccc1 (centres undefined)	-10	12µM*	-1	-8	0%	-15%
Cc1cc(C)cc(OCC(=O)NNC(=S)NC(=O)C2CC2)c1	-80*	u	2	-8	11%	-5%
O=C(NC1CCCC1)c1ccc2c(c1)N(Cc1c(F)cccc1Cl)C(=O)c1ccccc1S2	-22	x	x	x	x	x
C=CCc1ccccc1OCCn1c(C2CC(=O)N(Cc3ccc(F)cc3)C2)nc2ccccc21 (centres undefined)	-35	x	x	x	x	x
COc1cc(CNc2ccc3[nH]c(=O)[nH]c3c2)cc(Br)c1OCc1ccccc1F	18	-10%	1	-5	x	u
COc1cc(NC(=O)c2cc(C)nc3ccccc23)cc(OC)c1OC	10	-5%	-3	-3	-21%	-29%
CCOCCCn1c(SCC(=O)Nc2oc(C)c3c(C)n[nH]c(=O)c23)nc2ccccc2c1=O	-11	x	x	x	x	8%
CCCC(=O)Nc1cccc(NC(=O)c2ccc3c(c2)OCO3)c1	18	37%	13	38	28%	u
O=C(O)c1cccc(N/N=C/c2cccs2)c1	-28	i	84*	147*	383%	9%
Cc1nn(-c2ccccc2)c(N)c1N=Nc1ccc(Cl)cc1	64	166%	29*	102*	169%	u
Cc1ccc(NC(=O)CN2c3cccc4cccc(c34)S2(=O)=O)cc1	-9	x	x	x	x	-9%
Cc1ccccc1C(=O)Nc1ccc2c(c1)OCO2	u	x	30*	70	194%	11%
COc1ccc(C(CNC(=O)c2ccccc2C)N2CCCC2)cc1 (centres undefined)	47	-18%	5	12	x	-2%
COc1cccc(CNC(=O)CCC2CCCN(C(=O)c3cccc4c(C)c(C)[nH]c34)C2)c1 (centres undefined)	-27	-36%[1.15 µM]	3	19	12µM*	-20%
O=C(Nc1nccs1)c1cn2ccccc2n1	17	63%	10	-19	-19%	13%
O=C(Nc1cccnc1)c1cc(-c2ccccc2)on1	12	2%	13	23	i	12%
COc1ccccc1C(=O)NCCn1cc(SCC(=O)Nc2ccccc2F)c2ccccc21	1	x	x	x	x	x
Cc1ccc(-n2c(C)csc2=N)cc1	35	437%	56*	55*	x	-15%
COc1cc2cnc(-c3ccsc3)c(-c3ccc(F)cc3)c2cc1OC	14	u	x	x	u	6.3µM*
CN(C)c1ccc(CN(C(=O)c2ccco2)C2CCS(=O)(=O)C2)cc1 (centres undefined)	-9	5.2µM*	-3	8	56%	9%
